In all, about 350,000 compounds went through this assay and about 31,000 (8.9%) were called active. A call without a number means that no potency is given here. About 15% were inconclusive and are not listed. Many of the other results were omitted from the sample, so actives are more common in it than they were. A number with no mark means an inactive call. Calls come from the whole dose curve; as a rule, active = well fitted inhibition curve with a large enough effect; inconclusive = small, poorly fitted or top-dose-only effect; inactive = no such curve, though single readings can be large or run the other way.
Target: Histone-lysine N-methyltransferase EHMT2 (Homo sapiens) (UniProt Q96KQ7)
Test: qHTS Assay for Inhibitors of Histone Lysine Methyltransferase G9a; note: nearly all actives have a fitted effect of over 75% in size
Settings: G9a H3K9 monomethylation, AlphaScreen, 2 h; series mostly up to 59 µM
Outline: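 AlphaScreen read-out: biotin-H3K9 peptide (500 nM) methylation by 20 nM enzyme with 20 uM SAM, 2 h at room temperature after 15 min compound preincubation; anti-monomethyl H3K9 antibody plus donor/acceptor beads, 10 min dark.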
Potency is the fitted concentration of half-maximal effect.

Chain of Histone-lysine N-methyltransferase EHMT2 (Homo sapiens) (Q96KQ7 913-1193 limits assumed): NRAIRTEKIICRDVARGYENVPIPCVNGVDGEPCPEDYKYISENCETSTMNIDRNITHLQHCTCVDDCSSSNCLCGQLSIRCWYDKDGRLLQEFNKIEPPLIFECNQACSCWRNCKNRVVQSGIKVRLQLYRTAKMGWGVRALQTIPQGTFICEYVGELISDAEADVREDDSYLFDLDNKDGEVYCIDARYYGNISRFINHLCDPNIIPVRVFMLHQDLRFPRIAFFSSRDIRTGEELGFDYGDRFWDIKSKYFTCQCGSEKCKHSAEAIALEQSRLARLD

| Structure (SMILES) | Potency | activity, negative = inhibition |
| --- | --- | --- |
| CCOc1ccc(Nc2nc(Cc3nnc(SCC(=O)NC4CCCC4)n3C)cs2)cc1 | 28.2 µM (active) |  |
| CCCCC[C@H]1CN(C2CCCCC2)C(=O)[C@@H]1CC(=O)NCc1ccc(OC)cc1 |  | -11.2% [at 102 µM] |
| O=C(CSc1nccn1-c1ccc(F)cc1)Nc1cccc2ccccc12 | 14.1 µM (active) |  |
| COCCCn1c(SCC(=O)Nc2oc(C)c3c(C)n[nH]c(=O)c23)nc2sc3c(c2c1=O)CCC3 | 6.31 µM (active) |  |
| O=C(O)c1cccc(S(=O)(=O)Nc2ccc(O)cc2Sc2nc3ccccc3s2)c1 | 7.94 µM (active) |  |
| COc1ccccc1CCNC(=O)c1c(C)nn(CC(C)C)c1Cl |  | 46.5% [at 102 µM] |
| COc1ccccc1N1CCN(C(=O)C2CCN(S(=O)(=O)c3c(C)noc3/C=C/c3ccc(C)cc3)CC2)CC1 | inactive |  |
| CCCCN(C)CCCNC(=O)c1cc(-c2cccs2)nc2ccccc12 | inactive |  |
| COc1cc(CNC(=O)c2cc3n(n2)CCCN(Cc2cccc(F)c2)C3=O)cc(OC)c1OC | inactive |  |
| C#CCOCCOCCOCCNc1nc(N2CCN(C(=O)[C@H](CCCCN)n3cc(CCC(=O)O)nn3)CC2)nc(N2CCN(C(=O)[C@H](CCCCN)n3cc(CC(C)O)nn3)CC2)n1 (stereo not given in full) |  | -23.5% [at 2.33 µM] |
| Oc1c(C(c2ccccc2Cl)N2CCOCC2)sc2nc(-c3ccco3)nn12 (stereo not given) | inactive |  |
| COc1cn(CC(=O)Nc2cccc(C)c2C)c(CN2CCCCC2)cc1=O | inactive |  |
| COC(=O)c1sccc1S(=O)(=O)N(CC(=O)Nc1ccc(C)c(F)c1)c1ccc(C)c(C)c1 | inactive |  |
| O=C(CSc1ccccc1)Nc1cccc(S(=O)(=O)N2CCCCC2)c1 |  | 14.6% [at 12.7 µM] |
| COc1cc(OC)c(NC(=O)N2CC3CCCN3c3ccccc32)cc1Cl (stereo not given) | 8.91 µM (active) |  |
| CC(=O)Nc1ccc(NC(=O)CSc2nnc3c4cc(Br)ccc4n(C)c3n2)cc1 | inactive |  |
| CC(C)COc1ccc(C(=O)OCC(=O)NCCC2=CCCCC2)cc1 |  | -4.08% [at 102 µM] |
| COc1ccc(Cc2nnc(SCC(=O)N(c3ccccc3)C(C)C)n(N)c2=O)cc1 | inactive |  |
| O=C(NCCN1C(=O)C2C3C=CC(C3)C2C1=O)Nc1ccccn1 (stereo not given) |  | 0.474% [at 102 µM] |
| CCC1C(=O)c2ccccc2N(C)C1=O (stereo not given) | inactive |  |
| COc1cc(C2C(C(=O)c3ccco3)=C(O)C(=O)N2c2cc(C)on2)ccc1OCc1ccccc1 (stereo not given) | inactive |  |
| COc1cc2ccccc2cc1C(=O)N(CCN(C)C)c1nc2c(F)cccc2s1 | 44.7 µM (active) |  |
| Cc1ccc(Cn2cc(CCC(=O)NCc3ccc(OC(C)C)cc3)c3ccccc32)cc1 | inactive |  |
| COc1ccc(C(=O)Nc2ccc(N3CCC(C)CC3)cc2)cc1Br | inactive |  |

| Structure (SMILES) | Potency | activity, negative = inhibition |
| --- | --- | --- |
| COc1ccc(N2CC(C(=O)NCCS(=O)(=O)N3CCN(c4ccccc4)CC3)CC2=O)cc1 (stereo not given) | inactive |  |
| COCCn1nnnc1C(c1cc2ccc(OC)cc2[nH]c1=O)N1CCc2ccccc2C1 (stereo not given) | 5.62 µM (active) |  |
| O=C(N/N=C/C=C/c1ccco1)c1cccs1 | 12.6 µM (active) |  |
| CCOC(=O)c1ccccc1CN1C(=O)c2ccccc2S1(=O)=O | inactive |  |
| Brc1ccc2nc(N3CCCC3)sc2c1 | inactive |  |
| COc1cc(Nc2nc(-c3ccc(OC)c(OC)c3)nc3ccccc23)cc(OC)c1 | inactive |  |
| CCC(CC)c1nnc(NC(=O)c2nn(C)c(=O)c3ccccc23)s1 | inactive |  |
| COc1cc2nc(Cl)nc(NCCO)c2cc1OC | inactive |  |
| O=C(NCCC1CCCCN1S(=O)(=O)c1ccc(Cl)cc1)C(=O)NCc1ccco1 (stereo not given) |  | -5.87% [at 0.501 µM] |
| Cc1ccc(C(=O)c2ccc(N3CCN(C)CC3)c([N+](=O)[O-])c2)cc1 | inactive |  |
| Cc1ccc(Cl)cc1NC(=O)NC1COc2ccccc2C1 (stereo not given) | inactive |  |
| O=C(CCc1ccccc1)Nc1nn[nH]n1 | inactive |  |
| COc1ccc(S(=O)(=O)c2c[nH]c(=S)[nH]c2=O)cc1Cl | 79.4 µM (active) |  |
| CCOC(=O)c1[nH]c(C)c(CCC(=O)N2CCN(c3ccccc3)CC2)c1C | inactive |  |
| CCOC(=O)C1CCCCN1Cc1ccc(OC)c(OC)c1OC (stereo not given) | 12.6 µM (active) |  |
| Cc1ccc(C)c(Cn2c(=O)n(CCC(=O)NCc3ccc4c(c3)OCO4)c(=O)c3sccc32)c1 | inactive |  |
| O=C(NC(=S)Nc1cccc2c(O)cccc12)c1cccc(Br)c1 | 50.1 µM (active) |  |
| Cc1cc(/C=N/NC(N)=O)c(C)n1C1CCCCC1 | 50.1 µM (active) |  |
| COC(=O)C1=C(C(=O)OC)C(c2cc([N+](=O)[O-])ccc2O)c2sc(=O)[nH]c2S1 (stereo not given) | 44.7 µM (active) |  |
| C=CCn1c(COc2ccccc2)nnc1SCC(=O)NCC(=O)OCC | inactive |  |
| CCSc1nc(-c2ccc(OC)cc2)cc(-c2ccc(OC)cc2)c1C#N | inactive |  |
| Cn1c(SCC(=O)N2CCCc3ccccc32)ncc(C(=O)Nc2ccc(F)cc2)c1=O | inactive |  |
| Cc1ccc(S(=O)(=O)n2nc(C)c(S(=O)(=O)N3CCCCCC3)c2C)cc1 | inactive |  |
| CC(C)NC(=O)C1CCC(Cn2c(=O)c3sccc3n(Cc3ccc(F)cc3)c2=O)CC1 (stereo not given) | inactive |  |

| Structure (SMILES) | Potency | activity, negative = inhibition |
| --- | --- | --- |
| COc1ccc(N/N=C2/CCCCC2=O)cc1 | 10 µM (active) |  |
| Cc1ccc(OCC(=O)Nc2ccc(S(=O)(=O)Nc3ccccn3)cc2)cc1 | inactive |  |
| CN(CCO)c1ccc(/C=N/Nc2nncc3ccccc23)cc1 | 31.6 µM (active) |  |
| Cc1nc2ccn(Cc3cccnc3)c(=O)c2cc1C(=O)N1CCN(c2ccccc2F)CC1 | inactive |  |
| O=C(CNC(=O)c1cccnc1)N/N=C/c1cccnc1 | inactive |  |
| CC1(C)Cc2ccccc2-c2[nH]c(=S)[nH]c(=O)c21 | 10 µM (active) |  |
| Cc1cc(C(=O)CCC(=O)NNC(=O)c2ccccc2O)c(C)s1 |  | 16.4% [at 102 µM] |
| COc1ccc(S(=O)(=O)Nc2ccccc2C(=O)N2CCCC2)cc1C | inactive |  |
| COC(=O)c1ccc(CN2CCCC(C(=O)Nc3cccc(-n4cnnn4)c3)C2)cc1 (stereo not given) |  | 6.29% [at 102 µM] |
| O=c1c(-c2cccc(Cl)c2)c[nH]n1-c1ccccc1 |  | 3.35% [at 2.33 µM] |
| CCOC(=O)N1CCN(C(=O)C2CCN(S(=O)(=O)c3cc(Cl)ccc3OCC)CC2)CC1 |  | 25.7% [at 102 µM] |
| CCN(CC(=O)Nc1c(F)cccc1F)C(=O)c1ccc(Sc2nncn2C)c([N+](=O)[O-])c1 |  | -3.94% [at 102 µM] |
| Cc1cc(-c2ccc(C)c(S(=O)(=O)Nc3ccc(S(N)(=O)=O)cc3)c2)on1 | inactive |  |
| Cc1nnc(SCc2cccc(Cl)c2)n(N)c1=O | inactive |  |
| Cc1ccccc1OCC(=O)Nc1nnc(S(=O)(=O)N2CCCC2)s1 | 2.24 µM (active) |  |
| CCc1nn(CC(=O)N2CCN(c3ccc(Cl)cc3)CC2)c(=O)c2cc3occc3n12 | inactive |  |
| CCCCn1c(=O)c2oc3ccccc3c2n(CC(=O)Nc2ccccc2OC)c1=O | inactive |  |
| CC(C)(Oc1ccc(Cl)cc1)C(=O)OCC(=O)NCCc1ccc(S(N)(=O)=O)cc1 | inactive |  |
| CC(=O)Nc1ccc(/C=N/NC(=O)c2cccs2)cc1 | inactive |  |
| COc1ccc(Cc2nc3ccc(C(=O)NCc4ccccc4Cl)cc3o2)cc1 | inactive |  |
| O=C(Nc1nc2ccccc2s1)c1ccc2c(c1)OCO2 | inactive |  |
| COc1cccc(Cn2c(SCc3ccc(C(=O)N4CCC(C)CC4)cc3)nc3ccncc32)c1 | 1.78 µM (active) |  |
| COc1ccccc1CCC(=O)NNC(=O)c1ccncc1 | inactive |  |
| O=C1Cc2cc(S(=O)(=O)Nc3ccc(OC(F)(F)F)cc3)cc3c2N1CCC3 | inactive |  |

| Structure (SMILES) | Potency | activity, negative = inhibition |
| --- | --- | --- |
| COc1ccc(N(Cc2cc3ccc(C)cc3[nH]c2=O)S(=O)(=O)c2ccccc2)cc1 | inactive |  |
| Cc1ccc(COc2ccc(/C=N/NC(=O)CN3CCCCC3)cc2)cc1 | inactive |  |
| Cc1cc(=O)n2[nH]c(-c3cccc(Cl)c3)cc2n1 |  | -10.1% [at 102 µM] |
| COc1ccc(NC(=O)COCc2cc(-c3ccco3)on2)cc1 | inactive |  |
| Cc1ccc2c(=O)c(C(=O)c3ccc(Cl)cc3)cn(CC(=O)NC3CCCCC3)c2n1 | inactive |  |
| Cc1cccc(NC(=O)CSc2nc3c([nH]c4ccccc43)c(=O)n2-c2cc(C)cc(C)c2)c1 | inactive |  |
| Cc1cc(SCc2c(F)cccc2Cl)nc(=O)[nH]1 |  | -5.25% [at 0.501 µM] |
| Cc1ccccc1CSCCNC(=O)C1CCN(S(=O)(=O)Cc2ccccc2)CC1 | inactive |  |
| COc1ccc(NS(=O)(=O)c2ccc3oc(SCC(N)=O)nc3c2)cc1 | inactive |  |
| CC(C)(C)c1ccc(C(=O)NCCn2c(N)c(C#N)c3nc4ccccc4nc32)cc1 | inactive |  |
| CCn1c(COc2cccc(OC)c2)nnc1SCC(=O)N1CCOCC1 | inactive |  |
| C#CCNc1ccc(C(=O)OCC)cc1 |  | -3.3% [at 102 µM] |
| CCOC(=O)/C(C#N)=C/c1ccc(N2CCCCC2)cc1 | inactive |  |
| FC(F)(F)c1cc(Nc2nc3ccccc3c3nncn23)ccc1Cl | inactive |  |
| COc1ccc(C(=O)NCc2nnc(SCCOc3ccccc3)n2C)cc1 |  | 13.9% [at 12.7 µM] |
| COc1cccc2sc(NNC(=O)c3nc4ccccc4s3)nc12 | 12.6 µM (active) |  |
| Cc1cc(C)nc(Nc2n[nH]c(-c3ccccc3N)n2)n1 | 7.94 µM (active) |  |
| O=S(=O)(NCC(c1ccccc1)N1CCc2ccccc21)c1ccccc1 (stereo not given) | 15.8 µM (active) |  |
| COc1ccc(N=Nc2ccc(O)c(P(=O)(c3ccccc3)c3ccccc3)c2)cc1 | inactive |  |
| Cc1ccc(-n2ncc3c(N4CCC(C(N)=O)CC4)ncnc32)cc1 | inactive |  |
| Cc1ccc(CN(CC(=O)NCC2CCCO2)S(=O)(=O)c2ccc(C)cc2)cc1 (stereo not given) | inactive |  |
| Cc1cc(C)c(NC(=O)CSc2nc3nccnc3c(=O)n2CCc2c[nH]c3ccccc23)c(C)c1 | inactive |  |
| O=C(C[n+]1ccccc1)N/N=C/c1ccc(O)cc1 | inactive |  |

From PubChem BioAssay AID504332 (National Center for Advancing Translational Sciences (NCATS), 2011)
